Records with an inconclusive call do not appear. The source made the active and inactive calls. How the source made its calls: active means hit-call score of the fitted dose curve at least 0.9, where 1 is the maximum; inconclusive means response in the unintended direction; inactive means score below 0.9.

Chain of Oxysterols receptor LXR-beta (Homo sapiens) (P55055 whole entry, looked up, the tested form may be a part): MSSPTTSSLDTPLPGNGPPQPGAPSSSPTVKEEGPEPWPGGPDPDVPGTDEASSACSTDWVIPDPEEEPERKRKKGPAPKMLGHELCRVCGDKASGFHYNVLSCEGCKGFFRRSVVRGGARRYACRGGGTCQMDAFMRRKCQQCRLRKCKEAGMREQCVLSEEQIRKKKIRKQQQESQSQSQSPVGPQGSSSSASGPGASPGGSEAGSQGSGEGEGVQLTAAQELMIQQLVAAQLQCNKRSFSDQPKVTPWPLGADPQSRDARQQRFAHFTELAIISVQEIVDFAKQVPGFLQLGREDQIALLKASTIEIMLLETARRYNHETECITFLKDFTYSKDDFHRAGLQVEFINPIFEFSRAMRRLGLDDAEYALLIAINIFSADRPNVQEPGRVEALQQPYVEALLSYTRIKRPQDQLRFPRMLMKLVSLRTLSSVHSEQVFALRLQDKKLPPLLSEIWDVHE

The target of the assay is Oxysterols receptor LXR-beta (Homo sapiens) (UniProt P55055). Put plainly: ATG_LXRb_TRANS: Attagene TRANS-FACTORIAL HepG2 Assay for human Liver X Receptor beta (LXRb) (AID 2282981). The settings on record: HepG2 Attagene TRANS GAL4-LXRb reporter, mRNA. The procedure:
ATG_TRANS is a cell-based, multiplexed-readout assay that uses HepG2, a human liver cell line, with measurements taken at 24 hours after chemical dosing in a 24-well plate.ATG_LXRb_TRANS is one of 30 assay component(s) measured or calculated from the ATG_TRANS assay. It is designed to make measurements of mRNA induction, a form of inducible reporter, as detected with fluorescence intensity signals by Reverse transcription polymerase chain reaction (RT-PCR) and Capillary electrophoresis technology.Data from the assay component ATG_LXRb_TRANS was analyzed into 1 assay endpoint. This assay endpoint, ATG_LXRb_TRANS, was analyzed in the positive analysis fitting direction relative to DMSO as the negative control and baseline of activity. Using a type of inducible reporter, measures of mRNA for gain-of-signal activity can be used to understand the reporter gene at the transcription factor-level as they relate to the gene NR1H2. Furthermore, this assay endpoint can be referred to as a primary readout, because this assay has produced multiple assay endpoints where this one serves a reporter gene function. To generalize the intended target to other relatable targets, this assay endpoint is annotated to the nuclear receptor intended target family, where the subfamily is non-steroidal.
Human liver HepG2 cells are transiently transfected with multiple reporter transcription units (MRTUs) in 6-well plates using FuGene 6 reagent (Roche; 3 ml FuGene/1 mg DNA). The MRTU constructs are regulated by a cis-regulating element (promoter). […] A major difference between the CIS and TRANS system is that in CIS activities of endogenous TFs are measured, whereas the TRANS assay evaluates changes in activities of exogenous, chimeric NR-Gal4 proteins. […] At the end of 24 hour incubation, total RNA was isolated using TriZol reagent (Invitrogen). The isolated RNA is then reverse-transcribed using oligo(dT) primer and Mo-MLV reverse transcriptase (Invitrogen) with DNAse I (Ambion) treatment for 30 min. The one-tenth of the produced cDNA was amplified by PCR using Taq DNA polymerase (Invitrogen) and two reporter sequence-specific primers. The PCR products were fluorescently labeled by primer extension with 6-arboxyfluorescein (6-FAM) 5'-labeled reporter sequence-specific primer (2 min at 95 C, 20 s at 68 C and 10 min at 72 C) and these products were digested with 5U of HpaI (New England Biolabs) for 2h at 37 C. The fragments were purified using Qiaquick PCR columns (Qiagen), analyzed on an ABI 3130xL genetic analyzer (Applied Biosystems) with peak positions identified by using a set of X-rhodamine (ROX)-labeled MapMarker1000 molecular weight standards (BioVentures). The raw capillary electrophoresis data was processed using Attagraph software (Attagene).
In the case of `CCCC(=O)OC`, the result was inactive.
The value for `COC(=O)c1ccccc1` was “inactive”; that for `CCC(C)=NO` was “inactive”.
The value for `COC(=O)CCSCCC(=O)OC` was “inactive”; that for `Cc1cc2nc3c(=O)[nH]c(=O)nc-3n(C[C@H](O)[C@H](O)[C@H](O)CO)c2cc1C` was “inactive”; that for `CO[Si](CCCNCCN)(OC)OC` was “inactive”.
The value for `CCCOCCC` was “inactive”; that for `O=C1NC(=O)C2CC=CCC12` (stereo not given) was “inactive”; that for `CCC(=O)OCc1ccc(OC)cc1` was “inactive”.
On to `CC(=O)c1nccs1`, for which the compound was called inactive.
The entry for `CC(C)CC(=O)CC(C)CC(C)C` (stereo not given) is “inactive”; for `CN(C)c1ccc(C(c2ccccc2)c2ccc(N(C)C)cc2)cc1` it is “inactive”.
The value for `CC1=CCCC(C)(C)C12CCC(C)O2` (stereo not given) was “inactive”; that for `CC(=O)CCc1ccccc1` was “inactive”; that for `Clc1ccc(Sc2cc(Cl)c(Cl)cc2Cl)cc1` was “inactive”.
As for `O=C(O)c1ccccc1C(=O)O`, the compound was called inactive.
On to `Cc1cccnc1`, for which the call was inactive.
The value for `CC1(C)S[C@@H]2[C@H](NC(=O)[C@H](N)c3ccccc3)C(=O)N2[C@H]1C(=O)O` was “inactive”.
In the case of `c1ccc(CNc2ncnc3nc[nH]c23)cc1`, the outcome was inactive.
The value for `CCOC(=O)c1ccccc1` was “inactive”; that for `O=C1CCCCCCCCCCCCCC1` was “inactive”; that for `[O-][n+]1ccc(Cl)cc1` was “inactive”.
As for `NC(N)=Nc1nc(CSCCC(N)=NS(N)(=O)=O)cs1`, the compound was called inactive.
Turning to `Cc1cc(O)cc(C)c1Cl`, the outcome was inactive.
The value for `CCOc1ccc2c(c1)C(C)CC(C)(C)N2` (stereo not given) was “inactive”; that for `CCCCCCCCCCCCCCCCCC[N+](C)(C)C` was “inactive”.
The value for `CN1CCCC1` was “inactive”.
The value for `COc1cccc(OC)c1C(=O)O` was “inactive”; that for `C=C(C)C(=O)OCCCCCC` was “inactive”.
Take `CC(=O)OC(C)(C)Cc1ccccc1`: the outcome was inactive.
The entry for `O=C1NC(=O)[C@@H]2CC=CC[C@H]12` is “inactive”; for `CC/C=C\CC1=C(C)CCC1=O` it is “inactive”; for `C=C1CC[C@H]2C[C@@H]1C2(C)C` it is “inactive”.
In the case of `O=C(O)Cc1c[nH]c2ccccc12`, the result was inactive.
Regarding `Cc1ccnc(N)c1`, the call was inactive.
The entry for `CN(C)CCC(c1ccc(Cl)cc1)c1ccccn1` (stereo not given) is “inactive”; for `C=C(C)C(=O)OCC1CCCO1` (stereo not given) it is “inactive”; for `NC(=O)c1ccc(N)cc1` it is “inactive”.
Regarding `CC/C=C\CC/C=C/C(OCC)OCC`, the compound was classed as inactive.
The value for `CC(C)n1c(/C=C/[C@@H](O)C[C@@H](O)CC(=O)O)c(-c2ccc(F)cc2)c2ccccc21` was “inactive”.
